Laboratory results as given in PubChem BioAssay.
Activity calls are given as the source filed them.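 The calls were made as follows, unless noted: active = compounds lowering colon cancer cell viability after pretreatment blocking the GSK3B kinase; inactive = the rest.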

Tests used:
[1] = stimulators of nuclear beta-catenin in C2C12, primary screen, imaging, WNT3A-conditioned medium, mouse C2C12, NPC library (AID 1117326; in the data active = nuclear beta-catenin stimulation mostly above about 4.2%, no sharp cut-off; inactive = mostly below about 10%; also: reference of the scale not given here); conditions: stronger effect = higher value
[2] = stimulators of insulin release from INS-1E, primary screen, cell-based, 5 mM glucose, NPC library (AID 1117329;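 active = compound raises insulin release from rat beta cells at 5 mM glucose, no numeric limit stated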; also: reference of the scale not given here); conditions: rat INS-1E insulin secretion, at 10 µM, stronger effect = higher value
[3] = growth inhibition of GSK3B-pretreated HCT116 cells – cell-based, CellTiter-Glo, 0.2 to 20 µM (AID 1117336); conditions: HCT116 viability after GSK3B inhibitor, at 20 µM, stronger effect = higher value
[4] = inhibition of endothelial tube formation, primary screen, imaging, VEGF stimulated, CD31 staining, tube area, NPC library (AID 1117340;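 active = compound that reduces growth-factor-driven endothelial tube area in a mixed cell culture, no cutoff stated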); conditions: VEGF-stimulated ADSC/ECFC co-culture, at 10 µM, stronger effect = higher value
[5] = glucagon-like peptide 1 release enhancers, primary assay, NCI-H716 cell line, NPC library (AID 1117341;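 active = compound raises GLP1 secretion from the human gut endocrine cells, with no numeric limit stated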; also: reference of the scale not given here); conditions: NCI-H716 cells, at 10 µM, stronger effect = higher value
[6] = HCT116 colon cancer cell growth inhibition, primary screen, CellTiter-Glo luminescence, NPC library (AID 1117342;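 active = compounds that lower survival of HCT116 colon cancer cells in the luminescence readout, no numeric limit stated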); conditions: at 20 µM (top of the series)
[7] = CellTiter-Glo luminescent readout of SW480 viability loss, NPC library primary (AID 1117343;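 active = compounds that lower viability of the colon cancer cells in the luminescence readout, with no numeric limit stated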); conditions: CellTiter-Glo luminescence; at 20 µM (top of the series)
[8] = decreased DLD-1 cellular survival, CellTiter-Glo luminescent readout, NPC compound collection, primary HTS (AID 1117346;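 active = compounds that lower survival of DLD-1 colon cancer cells in the luminescence readout, no cutoff given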); conditions: DLD-1 viability, CellTiter-Glo luminescence; at 20 µM (top of the series)

SMILES	nuclear beta-catenin stimulation ([1]; at 10 µM)	nuclear beta-catenin stimulation ([1]; stimulation, at 2 µM) [%]	insulin secretion stimulation [2]	viability decrease [3]	tube area decrease [4]	GLP1 secretion stimulation [5]	inhibition of viability [6]	viability decrease (inhibition) [7]	viability decrease (inhibition) [8]
Nc1c(NC/C=C\COc2cc(CN3CCCCC3)ccn2)c(=O)c1=O	0.1% (inactive)	-1.1	0.1% (inactive)	2.9% (inactive)	1% (inactive)	4% (inactive)	8.6% (inactive)	-4.4% (inactive)	-5% (inactive)
Nc1ccc(O)cc1	18.2% (inactive)	2	1% (inactive)	99.1% (active)	60.9% (active)	-3.8% (inactive)	99.3% (active)	102% (active)	62.6% (active)
O=C(c1cc(O)c(O)c(O)c1)c1ccc(O)c(O)c1O	1% (inactive)	17.1	6.1% (inactive)	98.2% (active)	8.9% (inactive)	4.8% (inactive)	69.7% (active)	103% (active)	58.6% (active)
Cc1cc(=O)oc2cc(O[C@@H]3SC[C@@H](O)[C@H](O)[C@H]3O)ccc12	-0.2% (inactive)	-1.9	1.1% (inactive)	-1.3% (inactive)	13.6% (inactive)	3.6% (inactive)	-1.1% (inactive)	-15.9% (inactive)	15.4% (inactive)
NC(=O)C[C@H](N)C(=O)O	3% (inactive)	1.1	-1.3% (inactive)	-1% (inactive)	-19.4% (inactive)	2.4% (inactive)	0.3% (inactive)	0.2% (inactive)	5.4% (inactive)
Clc1ccccc1-c1nc(-c2ccncc2)no1	-0.3% (inactive)	0.5	-2.3% (inactive)	3.6% (inactive)	23.5% (inactive)	-2.9% (inactive)	18.1% (inactive)	8.4% (inactive)	-2.9% (inactive)
CCN(CC)c1ccc(C(=C2C=CC(=[N+](CC)CC)C=C2)c2cc(S(=O)(=O)O)ccc2S(=O)(=O)[O-])cc1	0.8% (inactive)	4.4	1.5% (inactive)	1.1% (inactive)	10.6% (inactive)	-12.8% (inactive)	20.3% (inactive)	52.8% (active)	13% (inactive)
Cc1cnc(NS(=O)(=O)c2ccc(N)cc2)nc1	1.1% (inactive)	-0.7	1.8% (inactive)	7.4% (inactive)	-8.2% (inactive)	-0.6% (inactive)	-6.6% (inactive)	7.7% (inactive)	6.6% (inactive)
Cc1cc(CCCOc2c(C)cc(-c3noc(C(F)(F)F)n3)cc2C)on1	9.7% (inactive)	-3.5	-0.2% (inactive)	46.3% (inactive)	-0.1% (inactive)	-4.1% (inactive)	68.5% (active)	45.6% (inactive)	71.8% (active)
Fc1ccc(C(c2ccc(F)cc2)N2CCNCC2)cc1	-0.2% (inactive)	0.1	16.6% (inactive)	29.7% (inactive)	13.9% (inactive)	7.5% (inactive)	79.8% (active)	72.4% (active)	25.2% (inactive)
COC(=O)C(CN)c1c[nH]c2ccc(OC)cc12 (stereo not given)	-2.2% (inactive)	-1	2.3% (inactive)	-18.2% (inactive)	5.7% (inactive)	7.7% (inactive)	8.5% (inactive)	19.4% (inactive)	16.7% (inactive)
NS(=O)(=O)c1cc(C(=O)NN2C[C@H]3[C@H]4CCC(C4)[C@H]3C2)ccc1Cl	-1.3% (inactive)	2.2	-3.6% (inactive)	-4.2% (inactive)	-14.3% (inactive)	-0.6% (inactive)	10.3% (inactive)	-2.9% (inactive)	-6.4% (inactive)
O=P(O)(O)C(Sc1ccc(Cl)cc1)P(=O)(O)O	1.7% (inactive)	1.6	3.9% (inactive)	-2.7% (inactive)	1% (inactive)	-2.7% (inactive)	4.3% (inactive)	2.6% (inactive)	2% (inactive)
COC(=O)C1=C(C)NC(C)=C(C(=O)OCC(C)=O)C1c1ccccc1[N+](=O)[O-] (stereo not given)	1.6% (inactive)	1.2	-0.3% (inactive)	25.5% (inactive)	7% (inactive)	-2.7% (inactive)	39.1% (inactive)	69.6% (active)	28.3% (inactive)
CCOC(=O)[C@H](CCc1ccccc1)N[C@H]1CCCN2CCC[C@@H](C(=O)O)N2C1=O	-0.5% (inactive)	0.8	-0.4% (inactive)	-16.7% (inactive)	-6.5% (inactive)	4.4% (inactive)	4.2% (inactive)	4.5% (active)	-2.1% (inactive)
